SW480 rerep = A quantitative high throughput screen for small molecules that induce DNA re-replication in SW480 colon adenocarcinoma cells; SW480 DNA re-replication, Hoechst DNA content imaging, 48 h; Potency, µM (highest dose often 46.1 µM), for inactives: at the highest dose re-replication activation, most hits filed as activators; hit rate 1.8% among 340,000; also: potency is read from the fitted curve at half-maximal effect; % of control where 0% means no effect; nearly all actives have a fitted effect of over 55% in size
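250 cells/well; 23 nL cpd via pin tool; 48 hr, 37 C, 5% CO2; Hoechst 40 min; imager read of total nuclear intensity, ex 405/em 500-530 nm.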
IL-1B inflam inh = qHTS for Inhibitors of Inflammasome Signaling: IL-1-beta AlphaLISA Primary Screen; activity change, % at 57.5 µM; hit rate 4.7% among 360,000; THP-1 LPS/ATP IL-1B secretion, AlphaLISA, 16 h; stronger effect = lower value; in the data active = activity change below about -50%; inconclusive = mostly about -30% to -49%; also: % is scaled to controls: 0 for no effect and ±100 for the full control effect
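THP-1 cells pretreated 1 hr with compounds (up to 57.5 uM final), then stimulated with LPS (250 ng/mL final) plus ATP (1.25 mM final); secreted IL-1B measured by AlphaLISA after 16 hr, decreased signal indicating inhibition.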
KB-V1 cytotox = qHTS assay for MDR1-selective chemotherapeutics: Primary screen using the drug-selected MDR subline cells KB-V1. KB-V1 MDR cells viability, CellTiter-Glo, 72 h. Potency, µM (series often up to 46.1 µM), usual class: cytotoxic. hit rate 3.4% among 400,000; also: potency is read from the fitted curve at half-maximal effect; % is scaled to controls: 0 for no effect and ±100 for the full control effect; nearly all actives have a fitted effect of over 60% in size
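Luminescent ATP read-out (CellTiter-Glo, 10 min) measures survival of drug-selected KB-V1 MDR cells after 72 h, 37 degrees C compound exposure. Medium: phenol-red-free DMEM, 10% FBS. Values from fitted concentration-response curves.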
KB-3-1 tox = qHTS assay for MDR1-selective chemotherapeutics: Primary screen using the parental adenocarcinoma cell KB-3-1; KB-3-1 viability, CellTiter-Glo ATP luminescence, 72 h; Potency, µM (top dose mostly 46.1 µM), most hits filed as cytotoxic; hit rate 1.4% among 400,000; AID 1347075, 2019; also: potency is read from the fitted curve at half-maximal effect; % is scaled to controls: 0 for no effect and ±100 for the full control effect; nearly all actives have a fitted effect of over 60% in size
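Viability of parental KB-3-1 cells, measured by CellTiter-Glo luminescence, followed a 72 h incubation at 37 °C with pinned compounds in phenol-red-free DMEM containing 10% FBS.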
MCF10A rereplic = A quantitative high throughput screen for small molecules that induce DNA re-replication in MCF 10a normal breast cells; MCF 10A DNA re-replication, Hoechst nuclear intensity, 48 h; Potency, µM (titrated, usually from 46.1 µM), for the others: at the highest dose activity, positive = re-replication, most hits filed as activators; hit rate 2.9% among 350,000; also: potency is read from the fitted curve at half-maximal effect; % of control where 0% means no effect; nearly all actives have a fitted effect of over 50% in size
* hit, by the source's call; i = inactive; ? = inconclusive; · = no result shown; ! = not confirmed by another sample; [ ] = remark or other dose. Shown are actives, neighbours in structure and some others; about 9.9% of the full set was active somewhere. Unless noted, calls follow the shape of the dose curve; as a rule, active = well fitted curve in the direction sought with a large enough effect; inconclusive = small, poorly fitted or top-dose-only effect, or another doubt; inactive = no such curve, though single readings can be large; an effect the other way counts as inactive or inconclusive.

SMILES | SW480 rerep | IL-1B inflam inh | KB-V1 cytotox | KB-3-1 tox | MCF10A rereplic
COc1ccc(C(=O)N2CCC(C)(C(=O)NS(=O)(=O)C3CC3)C2)cc1F (centres undefined) | · | 19 | ? | i | ·
CCOc1ccc(C(C)=O)cc1N1C(=O)C2C(C1=O)C1C=CC2C12CC2 (centres undefined) | 0% | 11 | ? | i | -3%
Cc1nc2sc(C(c3ccc(Cl)cc3)N3CCOCC3)c(O)n2n1 (centres undefined) | -1% | 8 | i | i | ?
CC(=O)c1cccc(NC(=O)CCc2c(C)nc3nc(CN)nn3c2C)c1 | · | · | i | i | ·
O=C(Nc1ccccc1)/C(=C/c1ccc2c(c1)OCO2)NC(=O)c1ccco1 | -3% | 20 | ? | i | -5%
CN(Cc1cccc2ccccc12)C(=O)c1cc(COc2c(F)cccc2F)on1 | 6% | ? | ? | i | -14%
Nc1ccccc1C(=O)NC1CCCNC1=O (centres undefined) | 3% | 10 | i | i | -1%
O=C(N/N=C(\c1ccccc1)c1ccccn1)c1ccccc1Cl | ? | -104* | ? | ? | ?
COc1cccc(N2CCN(S(=O)(=O)c3ccc(-n4cnnn4)cc3)CC2)c1 | 19% | -3 | i | i | 16%
COc1ccc(Cl)cc1NC(=O)CN(C)C(=O)c1n[nH]c2ccccc12 | -163% | 8 | i | i | 4%
CCOC(=O)c1ccc(NC(=O)NCCc2cnc[nH]2)cc1 | ? | 30 | ? | i | -13%
Cc1cccc(N=Cc2cc3c(cc2[N+](=O)[O-])OCO3)c1 | 9% | 16 | i | i | 16%
O=C(/C=C/c1ccccc1Cl)Nc1cccc(S(=O)(=O)NC2=NCCCCC2)c1 | 0% | -64* | i | ? | 22%
CC(=O)c1ccc(S(=O)(=O)Nc2ccc(-c3cn4c(C)csc4n3)cc2)cc1 | · | · | i | i | ·
COc1cccc(/C=N/NC(=O)c2nnn(-c3nonc3N)c2C(C)C)c1OCc1ccc(F)cc1 | ? | -70* | i | i | 21µM*
Cc1c(C(=O)OC2CCCC2)[nH]c2c1C(=O)CC(c1ccco1)C2 (centres undefined) | ? | 44 | 0.58µM* | 0.52µM* | ?
CC(=O)c1sccc1NC(=O)CC(C)(C)CC(=O)O | -11% | 33 | i | i | 0%
O=C(O)COc1ccc(/C=N/NC(=O)c2ccc(-c3csc(Nc4ccc(Cl)cc4)n3)cc2)cc1 | -11% | 17 | i | i | 9.2µM*
C=CCNc1nc(-c2cccc(OC)c2O)nc2ccccc12 | 4% | -12 | i | i | 23µM*
COc1ccccc1C(CNC(=O)C1CCN(C(=O)Nc2ccccc2)CC1)N1CCCC1 (centres undefined) | 1% | -3 | i | i | 0%
COc1cc(NC(=O)CCc2c(C)noc2C)c(C(=O)O)cc1OC | · | 17 | i | i | ·
C/C(=N/NC(=O)Cc1cccn1C)c1ccccc1 | -5% | -17 | i | i | 1%
Cc1ccc(NCc2ccccc2O)cc1C | 22% | -16 | i | i | 16%
CCc1cn(C2CC(O)C(CO)O2)c(=O)[nH]c1=O (centres undefined) | -8% | 33 | i | 4.6µM* | 25%
Cc1ccc(C)c(OCCC(=O)N2CCN(S(=O)(=O)c3ccc([N+](=O)[O-])cc3)CC2)c1 | -2% | 25 | i | i | 16%
SMILES | SW480 rerep | IL-1B inflam inh | KB-V1 cytotox | KB-3-1 tox | MCF10A rereplic
Cc1ccc(-c2noc(-c3ccc(NCc4cccnc4)c([N+](=O)[O-])c3)n2)cc1 | · | · | i | i | ·
CC(=O)[C@@H]1CC[C@@H]2[C@@H]3C[C@H](C)C4=CC(=O)CC[C@@]4(C)[C@H]3[C@H](O)C[C@]21C | -5%[20.6 µM] | · | · | · | -1%[20.6 µM]
CCOC(=O)c1c(CN(C)C)n(-c2ccccc2)c2cc(Br)c(OC)cc12 | ? | -8 | 21µM* | ? | ?
CC1CCCCN1CC(O)COCCC12CC3CC(CC(C3)C1)C2 (centres undefined) | ? | -61* | ? | 16µM* | 5%
CC1(C(=O)NS(=O)(=O)c2ccccc2C(F)(F)F)CCN1C(=O)C1CCCCC1 (centres undefined) | · | 29 | i | i | ·
Cc1nn(Cc2ccccc2)c(Cl)c1C(=O)OCc1nnc(-c2ccccc2)o1 | -1% | -9 | 7.3µM* | i | ?
COc1ccc(CN(C)C(=O)CCl)cc1 | ? | -98* | i | i | ?
O=C(N/N=C/C(Cl)=C/c1ccccc1)c1ccccc1F | 15% | -69* | ? | i | ?
CC(=O)CSc1ccc(C(=O)O)cn1 | -7% | 32 | i | i | -12%
COC(=O)[C@@]1(Cc2ccc(OC)cc2)[C@H]2c3cc(C(=O)N4CCCC4)n(CCO)c3C[C@H]2CN1C(=O)c1ccccc1 | -3% | -17 | i | i | 24%
CCC(C)NC(=O)c1c(N)n(/N=C/c2cccnc2)c2nc3ccccc3nc12 (centres undefined) | 5.8µM* | -59* | ? | ? | 2.1µM*
CCN1CCN(c2ccc(S(=O)(=O)N3CCCCC3)cc2NC(=O)/C=C/c2ccc([N+](=O)[O-])cc2)CC1 | -1% | -99* | ? | i | ?
CN(Cc1ccccc1)C(=O)c1ccc([N+](=O)[O-])o1 | 6.5µM* | ? | ? | i | 16µM*
CCC1=NN(C(=O)COc2ccccc2C)C(O)(c2ccncc2)C1 (centres undefined) | -11% | 0 | i | i | -4%
COc1ccc(NC(=O)CS(=O)CC(=O)Nc2cccc3cccnc23)cc1 (centres undefined) | 4% | 48 | i | i | ?
CC(O)/C=C/c1ccc2ccccc2n1 (centres undefined) | ? | -96* | ? | ? | 18µM*
COc1ccc(-c2ccc3c(c2)S(=O)(=O)c2cccc(C(=O)NC[C@@H]4CCCO4)c2C3=O)cc1OC | 6% | 4 | i | i | 1%
Cn1cc([N+](=O)[O-])c(C(=O)Nc2nc(-c3ccc(Cl)cc3)cs2)n1 | 5.8µM* | -120* | 13µM* | 6.5µM* | 5.2µM*
COc1ccc(CN(C)CC(O)COc2ccc(C(=O)c3ccccc3)cc2)c(OC)c1OC (centres undefined) | ? | -67* | i | i | 68%
Cn1c(=O)c([N+](=O)[O-])c(Cl)c2ccccc21 | 16µM* | -101* | i | ? | 3.7µM*

Screening results deposited in PubChem by National Center for Advancing Translational Sciences (NCATS).
